Bioassay records (PubChem)
Sampled rows, rich in hits. Any-hit rate of the full collection: about 21%.
Shiga inhibitor – A qHTS for Small Molecule Inhibitors of Shiga Toxin. Vero cells, Shiga toxin protein synthesis inhibition reporter. inhibition, % at 38.7 µM. 290,000 tested, 9.2% active. AID 2315, 2010; in the data active = inhibition mostly above about 28%, no sharp cut-off; inactive = mostly below about 43%
Pf growth 48h – Primary qHTS for delayed death inhibitors of the malarial parasite plastid, 48 hour incubation. AID 504832, 2011. P. falciparum luciferase growth in erythrocytes, 48 h. 310,000 tested, 5.9% active. Potency, µM (series often up to 28.7 µM), actives largely listed as inhibitors
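Luminescence readout; reporter = integrated firefly luciferase in P. falciparum. RBC culture at 2% hematocrit, 0.1% parasitemia final, 37 C/5% CO2; decreased signal taken as growth inhibition.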
CHX counter – Cycloheximide Counterscreen for Small Molecule Inhibitors of Shiga Toxin; cell reporter, cycloheximide protein synthesis inhibition counterscreen; max response, %; 300,000 tested, 12% active; in the data active = max response mostly above about 13%, no sharp cut-off; inactive = mostly below about 14%; note: read at 38.3 µM for the half of the compounds with a filed dose
SARS PLpro yeast – qHTS of Yeast-based Assay for SARS-CoV PLP. S. cerevisiae expressing SARS-CoV PLpro, growth rescue. Potency, µM (doses to about 32.9 µM), hits mostly activators. 330,000 tested, 0.19% active. AID 485353, 2010; calls by dose curve; note: nearly all actives have a fitted effect of over 55% in size
NS1 function inh – qHTS Assay for Inhibitors of Influenza NS1 Protein Function | Potency, µM (titrated, usually from 46.1 µM) | 270,000 tested, 0.4% active | AID 2326, 2010; calls by dose curve; note: actives are rising curves; nearly all actives have a fitted effect of over 50% in size
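Compounds were scored for reversing the slow growth caused by influenza A NS1 in S. cerevisiae, measured by optical density at 600 nm. Assay medium contained 2% galactose at pH 6.0; NS1-free yeast of the same strain were the positive control.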
Pf growth 96h – Primary qHTS for delayed death inhibitors of the malarial parasite plastid, 96 hour incubation; P. falciparum luciferase reporter growth, 96 h; Potency, µM (top dose mostly 28.7 µM), usual class: inhibitors; 320,000 tested, 6.9% active
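Infected RBCs, 2% Hct / 0.05% parasitemia final; luciferase-reporter P. falciparum; cpd 96 h, 37 C, 5% CO2; luciferase detection reagent; luminescence.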
Numbers stand for hits. Unless noted, calls come from the whole dose curve; as a rule, active = well fitted inhibition curve with a large enough effect; inconclusive = small, poorly fitted or top-dose-only effect, or another doubt; inactive = no such curve, though single readings can be large or run the other way.

`CCOc1ccccc1OCCCC(=O)Nc1cc(S(=O)(=O)N2CCOCC2)ccc1OC` gave SARS PLpro yeast inactive.
Screening COC(=O)[C@]1(Cc2ccccc2)N[C@H](CN(C)S(=O)(=O)c2ccc(-c3ccccc3)cc2)[C@@H]2C(=O)N(Cc3ccccc3)C(=O)[C@@H]21 returned SARS PLpro yeast inactive.
`CSc1nnc(C2CCN(CC(=O)Nc3ccccc3N3CCOCC3)CC2)n1C(C)C` gave Shiga inhibitor inactive, Pf growth 48h inconclusive, CHX counter inactive, SARS PLpro yeast inactive, NS1 function inh inactive and Pf growth 96h inactive.
Screening CC1CN(C(=S)SCCN2C(=O)CCC2=O)CC(C)O1 (stereo not given) returned Shiga inhibitor inactive, Pf growth 48h inactive, CHX counter inactive, SARS PLpro yeast inactive, NS1 function inh inactive and Pf growth 96h inconclusive.
O=C(NCCc1ccccc1)c1ccc2nc(-c3ccco3)c(-c3ccco3)nc2c1 was read as Shiga inhibitor inactive, CHX counter inactive, SARS PLpro yeast inactive, NS1 function inh 14µM and Pf growth 96h inactive.
Screening CC(=O)NNc1nc(-c2ccc(C)cc2)cs1 returned Shiga inhibitor 70.6, Pf growth 48h inactive, CHX counter 22.6, SARS PLpro yeast inactive, NS1 function inh inconclusive and Pf growth 96h inactive.
Screening O=C(Nc1nc(-c2cc(F)ccc2F)cs1)c1cccc(N2C(=O)CCC2=O)c1 returned Pf growth 48h inactive, SARS PLpro yeast inactive and Pf growth 96h inactive.
For COCCNC(=O)C1CC(c2cccc([N+](=O)[O-])c2)=NO1 (stereo not given) the results were Shiga inhibitor inactive, Pf growth 48h inactive, CHX counter inactive, SARS PLpro yeast inactive, NS1 function inh inactive and Pf growth 96h inactive.
Screening O=C(N1CCCCC1)N1CCN(S(=O)(=O)c2ccc(Cl)cc2)CC1 returned Shiga inhibitor inactive, Pf growth 48h inactive, CHX counter inactive, SARS PLpro yeast inactive, NS1 function inh inactive and Pf growth 96h inactive.
For CCOC(=O)N1CCN(CC(=O)Nc2ccc(F)c(F)c2)CC1 the results were Shiga inhibitor inactive, Pf growth 48h inactive, CHX counter inactive, SARS PLpro yeast inactive and Pf growth 96h inactive.
`CCc1cccc(NC(=O)c2cnn(-c3ccccc3)c2C)c1` gave Shiga inhibitor 137, Pf growth 48h inactive, CHX counter 45, SARS PLpro yeast inactive, NS1 function inh inactive and Pf growth 96h inactive.
Screening COc1cccc(NC(=O)CN(C)C(=O)c2ccc(-c3ccccc3Cl)o2)c1 returned Shiga inhibitor inactive, Pf growth 48h 0.294µM, CHX counter 11.0, SARS PLpro yeast inactive, NS1 function inh inactive and Pf growth 96h inconclusive.
CCSc1nc(N2CCOCC2)c2ccccc2n1 was read as Shiga inhibitor inactive, Pf growth 48h inconclusive, CHX counter inactive, SARS PLpro yeast inactive, NS1 function inh inactive and Pf growth 96h inactive.
Screening CCOC(=O)N1CCN(CCc2ccccc2)CC1 returned Shiga inhibitor inactive, Pf growth 48h inactive, CHX counter inactive, SARS PLpro yeast inactive, NS1 function inh inactive and Pf growth 96h 10µM.
`CC(=O)c1ccc(S(=O)(=O)N(Cc2cc3cc4c(cc3[nH]c2=O)OCCO4)CC2CCCO2)cc1` (stereo not given) gave Shiga inhibitor 92.7, Pf growth 48h inactive, CHX counter 37.3, SARS PLpro yeast inactive, NS1 function inh inactive and Pf growth 96h inactive.
Screening O=C(Cc1ccccc1)N1CCCC(c2nc(-c3cccs3)no2)C1 (stereo not given) returned Shiga inhibitor inactive, Pf growth 48h inactive, CHX counter inactive, SARS PLpro yeast inactive, NS1 function inh inactive and Pf growth 96h inconclusive.
`O=C1NC(=O)C(CCc2ccncc2)(CCc2ccncc2)C(=O)N1CCc1ccc(F)cc1` gave Shiga inhibitor inactive, Pf growth 48h inactive, CHX counter inactive, SARS PLpro yeast inactive and Pf growth 96h inconclusive.
`O=C(N/N=C\c1cccc(F)c1)c1ccc(-c2ccccc2)cc1` gave Shiga inhibitor inactive, Pf growth 48h inactive, CHX counter 21.1, SARS PLpro yeast inactive, NS1 function inh inactive and Pf growth 96h inactive.
For CCc1ccc(N(C(=O)C(F)(F)F)C(C(=O)NC2CCCCC2)c2ccncc2)cc1 (stereo not given) the results were Shiga inhibitor inactive, Pf growth 48h 13.1µM, CHX counter inactive, SARS PLpro yeast inactive, NS1 function inh inactive and Pf growth 96h 2.62µM.
`CCn1c(CCc2ccccc2)n[nH]c1=S` gave Shiga inhibitor inactive, Pf growth 48h inactive, CHX counter inactive, SARS PLpro yeast inactive, NS1 function inh inactive and Pf growth 96h 10.4µM.
Cc1cccc(OCCOc2ccccc2C=C(C#N)C#N)c1 was read as Shiga inhibitor inactive, Pf growth 48h inactive, CHX counter 19, SARS PLpro yeast inactive, NS1 function inh inactive and Pf growth 96h inactive.
O=C(Nc1ccc(Cl)cc1)N(C1=NCCC1)c1ccc(OC(F)F)cc1 was read as Shiga inhibitor 75, Pf growth 48h inactive, CHX counter 41, SARS PLpro yeast inactive, NS1 function inh inactive and Pf growth 96h inactive.
`CC(C)(C)CN1CCNC(=O)C1CC(=O)NCCc1cnn(-c2ccccc2)c1` (stereo not given) gave Shiga inhibitor inactive, Pf growth 48h inactive, CHX counter 11.9, SARS PLpro yeast inactive, NS1 function inh inactive and Pf growth 96h inactive.
For CSc1nc(N)c(C(=O)NC2CCCCC2)s1 the results were Shiga inhibitor 74.8, Pf growth 48h inactive, CHX counter 38.3, SARS PLpro yeast inactive, NS1 function inh inactive and Pf growth 96h inactive.
Screening Cc1ccnc(N2C(=O)c3ccccc3C2Nc2cccc(C)c2C)c1 (stereo not given) returned Shiga inhibitor 28.4, Pf growth 48h inconclusive, CHX counter 14.7, SARS PLpro yeast inactive, NS1 function inh inactive and Pf growth 96h inactive.
Screening Cc1ccc(N2C(=O)SC(N(CC(=O)O)c3cccc(C)c3)C2=O)cc1 (stereo not given) returned Shiga inhibitor 98, Pf growth 48h inactive, CHX counter 44, SARS PLpro yeast inactive, NS1 function inh inactive and Pf growth 96h inactive.
For CCOC(=O)C(=O)Cc1nc2ccccc2s1 the results were Shiga inhibitor inactive, Pf growth 48h inconclusive, CHX counter 11.8, SARS PLpro yeast inactive, NS1 function inh inactive and Pf growth 96h inactive.
For O=c1[nH]c2ccccc2nc1-c1ccc(Cl)cc1 the results were Shiga inhibitor 52, Pf growth 48h inactive, CHX counter 18, SARS PLpro yeast inactive, NS1 function inh inactive and Pf growth 96h inactive.
For Cc1cc(/C=N/NC(=O)C(=O)NCc2ccccn2)c(C)n1-c1ccccc1 the results were Shiga inhibitor 46, Pf growth 48h inactive, CHX counter 28, SARS PLpro yeast inactive, NS1 function inh inactive and Pf growth 96h inactive.
Screening COc1ccc(-c2cc(C(F)(F)F)n3nc(C(=O)N4CCN5CCCC5C4)cc3n2)cc1OC (stereo not given) returned Shiga inhibitor inactive, Pf growth 48h inconclusive, CHX counter inactive, SARS PLpro yeast inactive, NS1 function inh inactive and Pf growth 96h inconclusive.
